Laboratory results from PubChem BioAssay (NCI).
Compounds without any hit were thinned out: in the full panel of roughly 83,000, 20% have a hit.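 Activity criterion: percent growth below 10, measured after cells in 96-well plates were exposed to a single compound concentration for 48 hours.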 Values without a mark were called inactive. Active and inactive are the calls of the source.

Experiments:
Test in all cases: NCI-60 one-dose screen, 48 h (100 = growth as untreated, 0 = no growth, -100 = all killed)
Conditions in all cases: 10 µM unless noted
NCI-H23 lung = test system: NCI-H23 lung
NCI-H226 lung = test system: NCI-H226 lung
NCI-H322M lung = test system: NCI-H322M lung
HOP-62 NSCLC = test system: HOP-62 NSCLC
NCI-H460 lung = test system: NCI-H460 lung
HOP-92 NSCLC = test system: HOP-92 NSCLC
NCI-H522 lung = test system: NCI-H522 lung
A549/ATCC NSCLC = test system: A549/ATCC NSCLC
786-0 renal = test system: 786-0 renal
COLO 205 colon = test system: COLO 205 colon
DU-145 prostate = test system: DU-145 prostate
K-562 leukemia = test system: K-562 leukemia
MALME-3M melanoma = test system: MALME-3M melanoma
MDA-MB-231 breast = test system: MDA-MB-231 breast
RXF 393 renal = test system: RXF 393 renal
SF-268 CNS = test system: SF-268 CNS
SF-295 CNS = test system: SF-295 CNS
SF-539 CNS = test system: SF-539 CNS
UACC-257 melanoma = test system: UACC-257 melanoma
M14 melanoma = test system: M14 melanoma

Compound	growth (NCI-H23 lung)	growth (NCI-H226 lung)	growth (NCI-H322M lung) [%]	growth (HOP-62 NSCLC)	growth (NCI-H460 lung)	growth (HOP-92 NSCLC)	growth (NCI-H522 lung)	growth (A549/ATCC NSCLC) [%]	growth (786-0 renal)	growth (COLO 205 colon)	growth (DU-145 prostate)	growth (K-562 leukemia) [%]	growth (MALME-3M melanoma)	growth (MDA-MB-231 breast)	growth (RXF 393 renal)	growth (SF-268 CNS)	growth (SF-295 CNS) [%]	growth (SF-539 CNS)	growth (UACC-257 melanoma) [%]	growth (M14 melanoma)
Cn1c2ccccc2c2c3c(c4c5cc(Br)ccc5n(C)c4c21)C(=O)N(O)C3=O	2.91% (active)	14.8%	31.8	0.364% (active)	4.42% (active)	40.8%	25.4%	40.3	14.6%	23.2%	-50.7% (active)	10.4	42.4%	-32% (active)	-24.8% (active)	-0.663% (active)	25.9	-27.7% (active)	48.6	-5.5% (active)
O=C1CCC(C(=O)N/N=C/c2cc(F)ccc2F)N1 (stereo not given)	95.3%	99.2%	99.7	103%	101%	95.4%	93.7%	97.6	103%	110%	110%	97.1	95.1%	111%	108%	97.2%	99.5	101%	103	104%
COc1ccc(-c2cn(Cc3cc4ccccc4s3)nn2)cc1OCCN1CCCCC1	78.3%	95.6%	94.2	84%	90%	50%		80.2	69.1%	60.7%	85.7%	16.3	5.75% (active)	45.9%	44.2%	70.8%	70.6	79.7%	41.1	-29.4% (active)
O=C(O)c1cn(C2CC2)c2cc(N3CCN(C(=O)N/N=C/c4cccc5ccccc45)CC3)c(F)cc2c1=O	93.9%	94.3%	101	95.2%	106%	97.2%	81%	106	71.7%	114%	104%	103	101%	94.9%	95.5%	86.3%	104	93.4%	98.8	93.1%
Cc1cc(O)cc(-c2nn(C)cc2-c2cc(N3CCOCC3)nc(-c3cccnc3)n2)c1	56.1%	36.7%	59.7	49.3%	12.4%	6.01% (active)	13.1%	39.3	18.2%	16.3%	53.7%	21.6	55.7%	53.2%	9.64% (active)	44.8%	14.9	-12.8% (active)	61.3	28.4%
COc1cc2ncnc(Nc3ccc(S(=O)(=O)Nc4nccs4)cc3)c2cc1OCCCN1CCCC1	99.8%	105%	103	103%	107%	119%	94.1%	102	105%	113%	105%	84.2	101%	104%	99%	99.2%	106	101%	99.6	109%
Cc1c(C(C)(C)O)cn2ncnc(Oc3ccc(NC(=O)Nc4ccc(Cl)c(C(F)(F)F)c4)c(F)c3)c12	30.6%	62.6%	92.1	101%	25.9%	36.4%		41.2	64.8%	72.8%	80.6%	25.4	91.4%	73.3%	72.4%	63.6%	36.4	41%	80	55.1%
CSc1nc2ccc(C)cc2cc1/C=C1/C=C(c2ccccc2)NC1=O	75.2%	69.4%	65.8	72.8%	19.2%	36.4%	67.6%	47.2	2.66% (active)	69.8%	47.4%	41.3	40.4%	38.5%	79.1%	66.3%	36.7	39.5%	80	64.1%
O=S(=O)(Nc1ccc2ccccc2c1)c1ccc(-c2cnc(C3CC3)o2)cc1	41.1%	62.1%	48.7	31.6%	15.2%	54.2%	-0.255% (active)	37.6	42.7%	1.46% (active)	18%	10.4	50.3%	52.4%	2.78% (active)	53.5%	34.2	6.39% (active)	44.5	19.4%
COC1/C=C/OC2(C)Oc3c(C)c(O)c4c(O)c(c(/C=N/N(c5ccccc5)c5ccccc5)c(O)c4c3C2=O)NC(=O)C(C)=C/C=C/C(C)C(O)C(C)C(O)C(C)C(OC(C)=O)C1C (stereo not given)	64.3%	-47.9% (active)	109	73.1%	56.5%	79%	37.6%	57	106%	8.26% (active)	90.1%	72.4	111%	90.9%	-53.5% (active)	80.7%	65.1	89.8%	75.8	95.7%
Cc1ccc2c(c1)sc1nc(-c3c[nH]c4ccccc34)c(Nc3ccccc3)n12	98.4%	98.6%	106	96.1%	101%	101%	90.6%	101	105%	107%	108%	94.4	101%	93%	111%	101%	100	97.2%	105	107%
C=CN(C(=O)N1CCN(c2cc3c(cc2F)c(=O)c(C(=O)O)cn3C2CC2)CC1)c1nc(-c2ccccc2)cs1	101%	98.1%	84.1	98.4%	104%	90.6%		102	90.1%	98.5%	107%	94.8	107%	90.4%	103%	99.4%	95.7	96.5%	100	105%
CCOc1ccc(/C=C/C(=O)c2cccc(OCCCOc3cccc(C(=O)/C=C/c4ccc(OCC)cc4)c3)c2)cc1	83.9%	73.8%	84.5	107%	65.4%	91.6%		85.4	100%	116%	82.8%	69.9	100%	83.3%	105%	85.3%	76.4	110%	82.7	69%
COC(=O)[C@]1(C)CCC[C@]2(C)[C@H]3C[C@@H]4[C@H]5[C@@H]6CC/C(=N\OCC/C(N)=N/O)[C@H]5[C@@]3(CC[C@H]21)CC4(C(C)C)O6	73.4%	83.7%	82.2	80.8%	67.5%	65%		71.8	86.2%	72.1%	71.5%	79.3	82.1%	61.2%	42.5%	72.9%	72.7	79.2%	80.4	72.6%
